# Screens: PubChem, Johns Hopkins Ion Channel Center
# Most compounds without a hit are left out; they make up all but 1.6% or so of the library.
# KCNQ2 enhance = KCNQ2 (rat) channel potentiation; O88943; CHO-K1 KCNQ2, FluxOR thallium flux fluorescence; hits give high values; B-score at 10 µM; 310,000 compounds, 0.54% hits;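 active = fluorescence ratio B-score at least 3 SD of library B-scores, with initial fluorescence B-score within 3 of them, cut at about 5.3 in these data; same plate scores as AID 2156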;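 note: B-score of peak minus minimum over baseline fluorescence ratio after K+ and Tl+ stimulus; positive B-score means potentiation of KCNQ2 with more thallium influx and brighter signal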
# KCNQ2 inh = inhibitors of rat KCNQ2 potassium channel; B-score at 10 µM; CHO-K1 KCNQ2, FluxOR thallium flux, 20 min; hits give low values; O88943; 310,000 compounds, 1.1% hits;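 active = fluorescence ratio B-score at most minus 3 library SDs, with starting brightness B-score within 2 library SDs, cut at about -5.5 in these data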
# Kir21 conf inh = confirmation of mouse Kir2.1 potassium channel inhibitors | shares compounds with KCNQ2 enhance | Kir2.1-expressing cells, FluxOR thallium flux fluorescence; hits give low values | Tl flux remaining, % of negative control (hits give low values), % at 10 µM | 2,300 compounds, 41% hits | AID 2032;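 active = Primary-screen hit whose thallium flux fell at least 3 control SD below untreated wells in both duplicates, with normal baseline fluorescence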;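 note: 0% = blank wells without stimulus and 100% = stimulated no-compound controls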
# HEK293 ctr = parental HEK293 activity in Kir2.1 inhibitor counter-screen; FluxOR signal as % of negative control (100 = no effect), % at 10 µM; parental HEK293 cells, FluxOR thallium flux fluorescence; 0% = unstimulated blank wells; shares compounds with KCNQ2 enhance; 2,300 compounds, 19% hits;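 active = dye signal at least 3 control SD above or below untreated wells in both duplicates, raw fluorescence within 3, either direction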;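 note: percent is based on the flux ratio of peak minus minimum fluorescence over baseline F0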
# CHO-K1 ctr = counter-screen for KCNQ2 potentiators: effect in parental CHO-K1 cells; shares compounds with KCNQ2 enhance; FluxOR thallium flux fluorescence; zero = vehicle mean+3SD, 100% = vehicle-minus-blank window; activity increase over 3SD of controls, % at 10 µM; 1,200 compounds, 43% hits;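 active = signal rise of at least 3 SD above the untreated control mean, in both duplicate wells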;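 note: counter screen of KCNQ2 potentiator hits so any rise reflects channel-independent effects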
# KCNQ1 pot spec = human KCNQ1 counter-target activity of KCNQ2 potentiators | CHO KCNQ1 stable, FluxOR thallium flux fluorescence; beyond 3SD, as % of vehicle-control signal | shares compounds with KCNQ2 enhance | activation over 3SD threshold, % at 10 µM | 1,200 compounds, 28% hits | AID 2283;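 active = fluorescence ratio rise of at least 3 SD of vehicle wells above their mean, in both replicate wells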;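 note: 0% = vehicle mean plus 3 SD and 100% = vehicle minus unstimulated blank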
# KCNQ2 pot conf = rat KCNQ2 channel potentiator confirmation; potentiation, less the hit threshold, % at 10 µM; AID 2287; shares compounds with KCNQ2 enhance; 1,200 compounds, 68% hits; CHO-KCNQ2 cells, FluxOR thallium flux fluorescence;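 active = fluorescence ratio rising 3 SD or more over the vehicle control mean in both replicates, plus primary screen hit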;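 note: peak minus minimum thallium fluorescence divided by baseline after K/Tl stimulus; 0% = vehicle mean plus 3 SD and 100% = vehicle minus unstimulated blank difference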
# Kir2-1 sel = tests whether KCNQ2 potentiators also affect mouse Kir2.1. shares compounds with KCNQ2 enhance. HEK293 Kir2.1, FluxOR thallium flux fluorescence. activity over 3SD threshold, % at 10 µM. 1,200 compounds, 2% hits;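 active = fluorescence ratio rise of at least 3 SD above the vehicle-control mean, seen in both replicates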;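 note: 0% = vehicle mean plus 3 SD and 100% = vehicle minus no-stimulus blank window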
# KCNQ2 W236L pot = KCNQ2 potentiators acting on retigabine-insensitive rat KCNQ2 W236L mutant | 940 compounds, 10% hits | current increase over 3SD of negative controls (%), hits give high values, % at 25 µM | shares compounds with KCNQ2 enhance | CHO KCNQ2-W236L, automated patch clamp current | AID 2558;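 active = current increase at least 3 SD of the untreated controls above them in both duplicate recordings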
# Target sequence (O88943 whole entry W236L, looked up): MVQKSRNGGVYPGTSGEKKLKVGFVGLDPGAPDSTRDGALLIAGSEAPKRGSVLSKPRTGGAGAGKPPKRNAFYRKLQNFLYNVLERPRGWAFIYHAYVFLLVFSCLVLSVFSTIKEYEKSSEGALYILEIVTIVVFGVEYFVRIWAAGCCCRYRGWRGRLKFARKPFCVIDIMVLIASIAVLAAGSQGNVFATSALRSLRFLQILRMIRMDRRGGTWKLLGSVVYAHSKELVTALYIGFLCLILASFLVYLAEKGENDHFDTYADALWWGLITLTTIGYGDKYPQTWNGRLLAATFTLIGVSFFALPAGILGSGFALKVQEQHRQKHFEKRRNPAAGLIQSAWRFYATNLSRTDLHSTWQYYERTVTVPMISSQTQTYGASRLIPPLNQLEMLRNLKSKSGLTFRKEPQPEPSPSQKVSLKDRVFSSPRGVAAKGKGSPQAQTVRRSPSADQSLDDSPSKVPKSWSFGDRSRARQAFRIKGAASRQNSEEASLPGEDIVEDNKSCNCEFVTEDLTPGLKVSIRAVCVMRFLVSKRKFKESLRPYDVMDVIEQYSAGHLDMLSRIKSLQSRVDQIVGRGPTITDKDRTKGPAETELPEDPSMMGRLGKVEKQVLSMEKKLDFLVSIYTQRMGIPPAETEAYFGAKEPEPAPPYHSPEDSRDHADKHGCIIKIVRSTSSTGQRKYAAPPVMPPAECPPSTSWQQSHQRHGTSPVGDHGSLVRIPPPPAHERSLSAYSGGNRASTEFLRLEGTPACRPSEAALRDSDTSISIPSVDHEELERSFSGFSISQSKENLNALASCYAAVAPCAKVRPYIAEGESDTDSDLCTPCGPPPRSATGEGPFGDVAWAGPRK
# Active calls of the source: *; i = inactive; x = not tested or not shown.
SMILES,KCNQ2 enhance,KCNQ2 inh,Kir21 conf inh,HEK293 ctr,others
COc1ccccc1OCC(=O)Nc1ccccc1C(=O)N1CCCCC1,x,i,x,x,
CC1=CC(C)(C)N(C(=O)CSc2nnc(C)s2)c2ccc(C)cc21,x,i,70.5%*,i,
C#CCOCCOCCOCCNc1nc(N2CCOCC2)nc(N2CCN(C(=O)Cn3cc(CCCN=C(N)N)nn3)CC2)n1,0.19,i,x,x,
O=[N+]([O-])c1ccc(NC(=S)NCc2ccc(F)cc2)cc1,20.8*,i,x,x,CHO-K1 ctr=-6.8;KCNQ1 pot spec=10.9*;KCNQ2 pot conf=42.0*;Kir2-1 sel=-50.5;KCNQ2 W236L pot=i
CC(=O)c1cc(F)ccc1OCC(=O)N1CCCc2ccccc21,x,i,54.5%*,i,
COc1cc(CN(C)CCc2ccccc2)ccc1OCc1ccccc1,x,i,16.5%*,i,
CSCCC(NC(=O)c1ccc([N+](=O)[O-])cc1Cl)C(=O)OCC(=O)NC(=O)CN1CCCC1=O (centres undefined),x,i,x,x,
Cc1cc2c3c([nH]c2cc1S(=O)(=O)N1CCC2(CC1)OCCO2)CC(C)(C)CC3=O,5.46*,i,i,62.5%*,CHO-K1 ctr=-2.9;KCNQ1 pot spec=-23.7;KCNQ2 pot conf=-11.1;Kir2-1 sel=-26.9
COc1ccc(CN2CCCC(C(=O)c3cccc(C(F)(F)F)c3)C2)cc1O (centres undefined),x,i,39.5%*,i,
Cc1ccc(C(=O)OCC(=O)c2c[nH]c3ccccc23)cc1S(=O)(=O)N1CCCCC1,1.23,i,x,x,
Clc1ccc(Cl)c(OCCCCNCc2ccccc2)c1,x,i,x,x,
CCC(NC(=S)NC1CCCCC1)c1ccccc1 (centres undefined),11.8*,i,x,x,CHO-K1 ctr=-8.7;KCNQ1 pot spec=-1.2;KCNQ2 pot conf=28.3*;Kir2-1 sel=-58.9;KCNQ2 W236L pot=i
c1ccc(COc2ccccc2CNC23CC4CC(CC(C4)C2)C3)cc1,x,i,42.0%*,i,
COc1cccc(OC)c1OCCOc1ccccc1OC(C)C,x,i,41.0%*,i,
Cc1nnc(NC(=O)c2cccc(S(=O)(=O)N3CC(c4ccccc4)CC3=O)c2)s1 (centres undefined),0.37,i,x,x,
Cc1ccc(C)c(NC(=S)NNC(=O)c2sccc2C)c1,1.65,i,x,x,
O=C(c1cccc(Cl)c1)N1CCC(=O)N(C(COCc2cccc(Cl)c2)Cc2ccccc2)CC1 (centres undefined),x,i,x,x,
CCCCCCCn1c(=N)n(CC(=O)c2ccco2)c2ccccc21,1.19,i,55.5%*,i,
CC(Oc1ccc(F)cc1)C(=O)Nc1cc(S(=O)(=O)N2CCOCC2)ccc1N1CCCC1 (centres undefined),0.16,i,x,x,
CCc1cccc(C)c1NC(=O)CN1CCN(S(=O)(=O)c2ccc(C(C)(C)C)cc2)CC1,5.32*,i,i,i,CHO-K1 ctr=63.4*;KCNQ1 pot spec=-9.1;KCNQ2 pot conf=-19.1;Kir2-1 sel=-35.5
Cc1ccc2nc(NCC(=O)NN)nc(-c3ccccc3)c2c1,x,i,x,x,
Cc1nc2cc(C(=O)O)ccc2n1-c1ccccc1,x,i,x,x,
O=c1c2ccccc2nc(-c2ccccc2)n1O,0.66,i,x,x,
CCCc1cc(=O)[nH]c(SCC(=O)c2cc(C)n(CCOC)c2C)n1,0.18,i,x,x,
CC(C)CCC(CCNCc1ccccn1)c1ccc2c(c1)OCO2 (centres undefined),x,i,57.0%*,i,
SMILES,KCNQ2 enhance,KCNQ2 inh,Kir21 conf inh,HEK293 ctr,others
C=CCn1c(=S)[nH]c2scc(-c3ccc(C)o3)c2c1=O,15.6*,i,i,384.5%*,CHO-K1 ctr=4.1*;KCNQ1 pot spec=-12.7;KCNQ2 pot conf=46.5*;Kir2-1 sel=-21.0;KCNQ2 W236L pot=i
O=C(Cc1ccc(F)cc1)Nc1cccc(-c2cn3c(n2)SCC3)c1,10.1*,i,i,i,CHO-K1 ctr=-12.8;KCNQ1 pot spec=-19.2;KCNQ2 pot conf=-28.9;Kir2-1 sel=-43.3
COc1cc(/C=C2/SC(=S)N(CC(=O)O)C2=O)ccc1OCC(=O)Nc1ccc(C)c(C)c1,x,i,i,i,
CC1=NN(C(=O)CSCc2ccccc2)C(O)(c2ccc(Cl)cc2)C1 (centres undefined),x,i,x,x,
CN(Cc1cnn(C)c1)C(=O)C1CCC(=O)N(Cc2cccc(F)c2)C1 (centres undefined),x,i,x,x,
CCOC(=O)CSc1nnc(-c2cc(OC)c(OC)c(OC)c2)o1,0.1,i,x,x,
Cc1cc(C)n(-c2nc3ccccc3nc2N2CCN(C(=O)c3ccc(F)cc3)CC2)n1,x,i,x,x,
Cc1nn(-c2cc(C)c3ccccc3n2)c2c1C1C(C2)C1(C)C (centres undefined),x,i,x,x,
COC(=O)C1=C(C)N(Cc2ccccc2)C(=NCCc2ccccn2)N[C@H]1c1cccc(F)c1,0.46,i,40.0%*,i,
COc1ccc(NC(=O)c2cc3c(Cl)nc4ccccc4c3s2)c(OC)c1,0.8,i,x,x,
CCN(CC)c1ccc(/C=C/C(=O)c2cccnc2)cc1,x,i,x,x,
O=C(NCc1ccco1)C1CCN(S(=O)(=O)c2ccc(-n3cnnn3)cc2)CC1,1.2,i,x,x,
CCOCCCNC(=O)C(NC(=O)Cc1cccs1)c1ccccc1 (centres undefined),x,i,x,x,
COc1ccccc1Nc1nc(N)nc(CN2CCN(c3ccccc3F)CC2)n1,2.98,i,x,x,
COc1ccccc1N=Nc1ccc(O)c2ncccc12,6.72*,i,i,i,CHO-K1 ctr=-7.2;KCNQ1 pot spec=-21.1;KCNQ2 pot conf=1.5*;Kir2-1 sel=-28.4;KCNQ2 W236L pot=i
Cc1ccc2c(c1)c1c3n2CCN(C(=O)CN2CCN(C)CC2)C3CCC1 (centres undefined),x,i,x,x,
Cc1cccc(-n2ncc3c2CCCC3NC(=O)CCN2CCCCO2)c1C (centres undefined),2.6,i,x,x,
COc1ccc(OC)c(NC(=O)C(=O)NNC(=O)COc2ccc(Br)cc2C)c1,17.2*,i,i,349.5%*,CHO-K1 ctr=-8.3;KCNQ1 pot spec=12.0*;KCNQ2 pot conf=68.0*;Kir2-1 sel=-14.7;KCNQ2 W236L pot=i
CC(=O)Nc1ccc(C(=O)NCC2CCCCC2)cc1,0.11,i,x,x,
O=C(Nc1ncccn1)c1cc(-c2cccc(Br)c2)nc2ccccc12,x,i,x,x,
Cc1ccccc1NC(=S)NC(NC(=O)COc1ccccc1)C(Cl)(Cl)Cl (centres undefined),x,i,x,x,
O=C(C1CCOCC1)N1CCCC(N2CCN(c3cccc(Cl)c3)CC2)C1 (centres undefined),0.04,i,x,x,
CC(C)(C)c1csc(NC(=O)c2ccc(Cl)s2)n1,0.69,i,x,x,
Cn1c(=O)c2c(nc(CN3CCN(C(c4ccccc4)c4ccccc4)CC3)n2CCCO)n(C)c1=O,x,i,x,x,
O=C(Nc1ccc2ccccc2c1)c1ccccc1O,0.87,i,x,x,
CC(C)(C)OC(=O)N1CCC(c2c(C(=O)N3CCN(C(=O)c4ccco4)CC3)cnn2-c2ccc(F)cc2F)CC1,0.27,i,x,x,
